The values that follow come from PubChem BioAssay (NCI).

About 79,000 compounds went through this panel and 15% of them were active in at least one assay; those are over-represented in the sample as a whole. Unmarked numbers belong to inactive results. Calls of active or inactive are those of the source. No stated cut-off is given here; in the data, active means growth inhibition above about 70%; inactive means the rest.

A short description of assay [1]: NCI Yeast Anticancer Drug Screen. Data for the rad50 strain (AID 155).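 Further: 0% = growth of vehicle-only cultures of the same strain.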 The conditions noted are these: S. cerevisiae rad50 strain growth inhibition; at 50.0 µM; active compounds read high. Summed up:
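Genetically altered yeast (DNA repair pathway); compound treatment; growth inhibition vs vehicle ctrl.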

A short description of assay [2]: NCI Yeast Anticancer Drug Screen. Data for the mec2-1 strain (AID 157). The conditions noted are these: S. cerevisiae mec2-1 strain, at 50.0 µM, active compounds read high. A digest of the protocol:
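Cells of the genetically defined mec2-1 yeast strain are incubated with test compound. Inhibition of growth is calculated against vehicle-treated controls.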

Assay [3] can be described thus: NCI Yeast Anticancer Drug Screen. Data for the sgs1 mgt1 strain (AID 161).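 Further: 0% = growth of cultures given vehicle only.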 Conditions: S. cerevisiae sgs1 mgt1 strain, at 50.0 µM, active compounds read high. Summed up:
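Mutant yeast exposed to compound; growth scored against vehicle-only wells.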

Assay [4] can be described thus: NCI Yeast Anticancer Drug Screen. Data for the cln2 rad14 strain (AID 165).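 Further: 0% = growth equal to vehicle treated cultures.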 The conditions noted are these: S. cerevisiae cln2 rad14 strain, at 50.0 µM, active compounds read high. Summed up:
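The screen exposed genetically defined yeast (cln2 rad14) to test compounds and scored growth inhibition relative to vehicle-treated controls.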

Assay [5] can be described thus: NCI Yeast Anticancer Drug Screen. Data for the bub3 strain (AID 167). Conditions: S. cerevisiae bub3 mutant strain, at 50.0 µM, active compounds read high. A digest of the protocol:
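Yeast carrying a defined mutation is treated with each compound, and growth is compared with that of vehicle-exposed cells to give inhibition.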

Assay [6] is described as follows: NCI Yeast Anticancer Drug Screen. Data for the mlh1 rad18 strain (AID 175). The conditions noted are these: S. cerevisiae mlh1 rad18 strain growth inhibition; at 50.0 µM; active compounds read high. A digest of the protocol:
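Compound-treated yeast growth, normalised to vehicle controls. Strain bears defined DNA repair mutations.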

Turning to `Cc1cc2nc3c(=O)[nH]c(=O)nc-3n(CCOC(=O)CCC(=O)O)c2cc1C`, the growth inhibition is -8.35% in assay [1]; 9.45% in assay [2]; 10.5% in assay [3]; 0.2% in assay [4]; 3.1% in assay [5]; 3.95% in assay [6].

Take `O=C1/C(=C/c2ccc(Cl)c(Cl)c2)CCC/C1=C\c1ccc(Cl)c(Cl)c1`: the growth inhibition was 30.4% in assay [1]; -5.85% in assay [2]; 2.7% in assay [3]; 2.95% in assay [4]; -3.7% in assay [5]; 1.2% in assay [6].

As to `CC1CCCC(C)(C)/C1=N/O` (stereo not given), the growth inhibition in assay [1] is 16.1%; in assay [2], 20.2%; in assay [3], 12.5%; in assay [4], 12.8%; in assay [5] it was 20.8%; in assay [6], 6.7%.

Regarding `COC(=O)C(O)C(O)C(O)C(O)C(=O)OC` (stereo not given), the growth inhibition in assay [1] is 2.2%; in assay [2] it was 17.4%; in assay [3], 10.8%; in assay [4] it was -5.65%; in assay [5], 11.2%; in assay [6] it was 13.3%.

On to `CCN(CC)C(=O)CCn1ccc(=O)[nH]c1=O`, for which the growth inhibition in assay [1] is -52.4%; in assay [2], -33.4%; in assay [3] it was -25.8%; in assay [4], 9.55%; in assay [5], -2.75%; in assay [6], -5.35%.

As to `CN(C)c1ccc(NC2COc3ccccc3C2=O)cc1` (stereo not given), the growth inhibition in assay [1] is -13.1%; in assay [2] it was 3.9%; in assay [3], 17.4%; in assay [4] it was -17.2%; in assay [5], 67%; in assay [6], -6.6%.

As to `COc1cc(C(=O)NNC(=O)C2CCC(=O)N2Cc2ccccc2)cc(OC)c1OC` (stereo not given), the growth inhibition in assay [1] is 3.3%; in assay [2], -4.6%; in assay [3] it was -18%; in assay [4], -4.45%; in assay [5], -1.75%; in assay [6], 28.4%.

As to `Cc1ccc2c(c1)CN(C)CO2`, the growth inhibition in assay [1] is -15%; in assay [2], 6.45%; in assay [3], 5.6%; in assay [4], -51.4%; in assay [5], -18.1%; in assay [6], -24.1%.

Consider `Cc1ccccc1C(N)=O`, for which the growth inhibition is 23.7% in assay [1]; 3.6% in assay [2]; 11.2% in assay [3]; -12.6% in assay [4]; 12.8% in assay [5]; 26.5% in assay [6].

`COc1cc(C(O)C(=O)c2cnc3cc([N+](=O)[O-])ccc3n2)ccc1O` (stereo not given): the growth inhibition in assay [1] was 24.8%; in assay [2], 11.3%; in assay [3], -10.8%; in assay [4], 2.15%; in assay [5], -19%; in assay [6], -1.95%.

On to `COC(=O)CSc1n[nH]c(-c2ccccc2)n1`, for which the growth inhibition in assay [1] is 1.05%; in assay [2], -7.25%; in assay [3], 7.2%; in assay [4], -1%; in assay [5], 3.4%; in assay [6], -4.3%.

Regarding `CC(=O)C(=Cc1ccc(Cl)c(Cl)c1)C(C)=O`, the growth inhibition in assay [1] was 99.5% (active); in assay [2], 99.7% (active); in assay [3], 99.7% (active); in assay [4] it was 99.6% (active); in assay [5], 99.5% (active); in assay [6], 99.5% (active).

Regarding `COc1ccccc1C(=O)N(C)c1ccc(Cl)c(C(=O)OC(C)C)c1`, the growth inhibition was 30.9% in assay [1]; 24.7% in assay [2]; 46.4% in assay [3]; 37.7% in assay [4]; 44.5% in assay [5]; 6.85% in assay [6].

Turning to `CN(C)CCCC1(O)c2ccccc2Sc2cc(Cl)ccc21` (stereo not given), the growth inhibition in assay [1] is 12.9%; in assay [2] it was 12.9%; in assay [3], 17.9%; in assay [4], 18.6%; in assay [5], 12.7%; in assay [6], 25.9%.

With `Cc1cc2nc3n(c2cc1C)C(=O)c1cc2ccccc2cc1-3`, the growth inhibition in assay [1] is -8.55%; in assay [2], 0.6%; in assay [3], 3.1%; in assay [4], 7.7%; in assay [5] it was -10.4%; in assay [6] it was 2.7%.

Regarding `NCCNC(=O)c1ccccc1`, the growth inhibition was -6.5% in assay [1]; 1.8% in assay [2]; 0.75% in assay [3]; 17.3% in assay [4]; -7.95% in assay [5]; 4.65% in assay [6].

`CCCCCCCCCC[CH2][Sn]([CH2]CCCCCCCCCC)([CH2]CCCCCCCCCC)[CH2]CCCCCCCCCC`: the growth inhibition was 5.8% in assay [1]; 7.8% in assay [2]; -3.4% in assay [3]; -16.3% in assay [4]; -1.25% in assay [5]; 23.7% in assay [6].

Regarding `O=C(NCP(=O)(c1ccccc1)c1ccccc1)OCc1ccccc1`, the growth inhibition in assay [1] is -50.2%; in assay [2], -3.7%; in assay [3], -25.9%; in assay [4], 10.4%; in assay [5], -12.5%; in assay [6], 6.6%.

As to `CCCCSCC(O)c1ccccc1` (stereo not given), the growth inhibition in assay [1] is -8.85%; in assay [2] it was -19.1%; in assay [3], -24.5%; in assay [4], -44.1%; in assay [5], 9%; in assay [6] it was -2.2%.

As for `C=CCOC(=O)C(CC=C)C(C)=O` (stereo not given), the growth inhibition is 3.3% in assay [1]; -21.9% in assay [2]; -17.1% in assay [3]; -5.05% in assay [4]; -19.8% in assay [5]; -11.4% in assay [6].
